Drawing on the OligoGym collection, this text covers sensor-assay potency score (higher = more potent) for 40 sequences.
Further: reference of the scale not given here.

The first experiment addresses TAAR8. The experiment in a line: pooled miR-30 sensor sort-seq; sequence = guide strand. The settings on record: shRNA.
Sequence TAATGGTTGATGAACTAGCCTT displayed a sensor-assay potency score (higher = more potent) of -0.64.
In the case of TTTAGCTATAAGAAAAATCTTA, the sensor-assay potency score (higher = more potent) was -0.583.
TTAGCTATAAGAAAAATCTTAC had a sensor-assay potency score (higher = more potent) of -0.74.
TATAGCTTGTTGTTTAGCTATA gave a sensor-assay potency score (higher = more potent) of -1.63.
For the sequence TATAAGAAAAATCTTACTGTAA, the sensor-assay potency score (higher = more potent) is -0.203.
In the case of AAATCTATCAACACCCAGCCTT, the sensor-assay potency score (higher = more potent) was -0.587.
Sequence TTATAGCTTGTTGTTTAGCTAT came in with a sensor-assay potency score (higher = more potent) of -0.98.

The next experiment deals with TAC4. Described as above. The settings on record: shRNA.
TCTGCCTTCTGTGAACAGGCTT displayed a sensor-assay potency score (higher = more potent) of -0.554.
TTCCTCTCCACCATCACCTGCC: the sensor-assay potency score (higher = more potent) is 0.531.
The sequence TTTTTTTCTCCTTGGCTGGATC had a sensor-assay potency score (higher = more potent) of -1.14.
In turn, TCTCTGCCTTTTTTTCTCCTTG returned a sensor-assay potency score (higher = more potent) of -0.948.
Consider TGAACAGGCTTCTCTTGCCCAG, for which the sensor-assay potency score (higher = more potent) is -1.26.
TGCAGCTGGAGCTGAATGCTGG: the sensor-assay potency score (higher = more potent) is -1.1.
For the sequence TGCTTCAGTGCTGAGTGTCTGT, the sensor-assay potency score (higher = more potent) was -0.405.
The sequence TCATCCTCTCTGCCTTCTGTGA yielded a sensor-assay potency score (higher = more potent) of -1.57.
Sequence TATGCTTTTTTTCTCCTTGGCT came in with a sensor-assay potency score (higher = more potent) of -0.257.
For the sequence TCTGTGAACAGGCTTCTCTTGC, the sensor-assay potency score (higher = more potent) is -0.505.
In turn, TGCTTTTTTTCTCCTTGGCTGG yielded a sensor-assay potency score (higher = more potent) of -1.36.
In the case of TTCTGTGAACAGGCTTCTCTTG, the sensor-assay potency score (higher = more potent) was -0.693.

A further experiment has as its target TACR1. The description is as above. The settings on record: shRNA.
As for TAGTTCGTCACTGTCCTCATTC, the sensor-assay potency score (higher = more potent) was -0.77.
In turn, TAGGTGAAGTTCACCACTGTAT gave a sensor-assay potency score (higher = more potent) of -0.204.
As to TTTCTCATAAATCTTGTTCGGA, the sensor-assay potency score (higher = more potent) came out at 0.392.
For TCGATCATGCACACGACTCTGC, the sensor-assay potency score (higher = more potent) stood at 0.106.
With TTCGTCACTGTCCTCATTCTTT, the sensor-assay potency score (higher = more potent) is -0.603.
On the same count and under the same terms, then TCGTTGTGGACAGCATAGGTGA, with -1.11; and TTGAGTAGTAGCCCTGGGGGAA, with -0.65.
In turn, TAGAACAGGCCGTAGTACCATT displayed a sensor-assay potency score (higher = more potent) of -1.05.
TAGATCAGCACAGTCACACAGA gave a sensor-assay potency score (higher = more potent) of -0.182.
In turn, TGGTCTTGGAGTCACTTCGTGA returned a sensor-assay potency score (higher = more potent) of -1.54.
On to TGACTTTGTACACACTGCCCTG, for which the sensor-assay potency score (higher = more potent) was -1.2.
TTCTCATAAATCTTGTTCGGAT showed a sensor-assay potency score (higher = more potent) of -0.905.

A further experiment has as its target TAF3. Described as above. The settings on record: shRNA.
Sequence TTTATCTGCTACCACAGCCTTT yielded a sensor-assay potency score (higher = more potent) of -0.868.
The sequence TATCTTTATCTTTCTTGCCTTT showed a sensor-assay potency score (higher = more potent) of -0.809.
Same read-out and setting: with TAAACTTGTAGGGATCTGCCTC the figure was 0.187.
Same read-out and setting: with TTCTTGTTCGCACACTTGGGGC the figure was -1.41; with TTCAGCTTCAGGACTATCCAGT, -0.217; with TAACACAACATCTAGCGTGTCC, 0.323.
Regarding TTGTCCTTCTTCTTGTTCGCAC, the sensor-assay potency score (higher = more potent) was 0.171.
Same read-out and setting: then TTTGGGAGTAGTACACTCCGGG, with 0.0818.
The sequence AATAACACAACATCTAGCGTGT returned a sensor-assay potency score (higher = more potent) of 0.896.
